Consider 5 compounds from PubChem BioAssay (NCI).

This is part of a sample that, as a whole, favours compounds with a hit. Of some 83,000 tested, about 20% had one in any assay.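 A percent growth of 40 corresponds to 60% growth inhibition; 0 means no net growth; -100 means all cells died. Active threshold: below 10.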 Values without a mark were called inactive. Calls of active or inactive are those of the source.

For the assay, the system named is MDA-MB-468 breast. Put plainly: NCI-60 one-dose screen, 48 h (100 = growth as untreated, 0 = no growth, -100 = all killed). Particulars: 10 µM unless noted.
For the compound `O=C(CCl)Oc1ccc(-c2ccccc2)c(Br)c1`, the growth is 97.5%.

Regarding `C=C(C)[C@@H]1CC[C@]2(COCCCNCCCN)CC[C@]3(C)[C@H](CC[C@@H]4[C@@]5(C)CC[C@H](O)C(C)(C)[C@@H]5CC[C@]43C)[C@@H]12`, the growth was -81.6% (active).

As to `CCOc1ccc(S(=O)(=O)c2ccc(C)cc2)c2c1no[n+]2[O-]`, the growth is 103%.

On to `CC(=O)O[C@H]1[C@H](CC#CC#CC[C@@H]2C[C@]3(C)[C@H]4CC=C5[C@H]6[C@@H](C)[C@H](C)CC[C@]6(C(=O)NCCCCCCCCN)CC[C@@]5(C)[C@]4(C)CC[C@H]3C(C)(C)[C@H]2OC(C)=O)C[C@]2(C)[C@H]3CC=C4[C@H]5[C@@H](C)[C@H](C)CC[C@]5(C(=O)NCCCCCCCCN)CC[C@@]4(C)[C@]3(C)CC[C@H]2C1(C)C`, for which the growth is 73.5%.

`Nc1ncnc2c1nc(N)n2C1OC(CO)C(O)C1O` (stereo not given): the growth was -73.6% (active).
